Screening results: PubChem BioAssay, National Center for Advancing Translational Sciences (NCATS)
Most compounds without a hit are left out; they make up all but 19% or so of the library.
TDP1 cell noCPT – qHTS for Inhibitors of human tyrosyl-DNA phosphodiesterase 1 (TDP1): qHTS in cells in absence of CPT | DT40 Tdp1-/- hTDP1 cells, no CPT, ATP luminescence, 48 h | actives 15% (n = 420,000) | AID 686978, 2013 | Potency, µM (titrated, usually from 46.2 µM), inactives show at the top dose activity change, negative = growth inhibition, hits mostly inhibitors; note: nearly all actives have a fitted effect of over 55% in size
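Chicken DT40 Tdp1-/- cells stably complemented with human TDP1 were seeded at 400 cells/well with DMSO in place of 20 nM camptothecin. After compound pinning, cells grew at least 48 hr at 37 °C; viability read by CellTiter-Glo luminescence.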
HT1080-NT tox – kills 2HG-producing HT-1080-NT fibrosarcoma cells | HT-1080-NT fibrosarcoma viability, CellTiter-Glo ATP luminescence, 48 h | Potency, µM (highest dose often 46.1 µM), inactives show at the highest dose activity, negative = less viability, hits mostly cytotoxic | actives 1.6% (n = 360,000) | AID 686970;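 note: NT is the 2HG producing partner of a matched IDH1 knockdown line; 0% = DMSO-treated cells and -100% = media-only wells without cells; nearly all actives have a fitted effect of over 55% in size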
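Fibrosarcoma NT cells, 750 per well in 5% FBS RPMI, were exposed to compound for 48 hours. Viability: CellTiter-Glo luminescence.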
TDP1 cell CPT – growth inhibition of DT40 Tdp1-/-;hTDP1 cells with camptothecin (screen for TDP1 inhibitors). Potency, µM (titrated, usually from 46.2 µM), for the others: top-dose activity change, negative = growth inhibition, hits mostly inhibitors. actives 12% (n = 420,000). chicken DT40 Tdp1-/-;hTDP1 cells + 20 nM CPT, ATP luminescence, 48 h; note: nearly all actives have a fitted effect of over 55% in size
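Cell growth measured by CellTiter-Glo luminescence after a minimum 48 h, 37 C compound exposure with 20 nM CPT in Tdp1-knockout DT40 cells stably expressing hTDP1, seeded 400/well; qHTS titration format.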
KB-V1 cytotox – KB-V1 MDR subline cytotoxicity. Potency, µM (top dose mostly 46.1 µM), actives largely listed as cytotoxic. KB-V1 MDR cells viability, CellTiter-Glo, 72 h. actives 3.4% (n = 400,000); note: nearly all actives have a fitted effect of over 60% in size
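KB-V1 cells (P-gp-expressing MDR subline of KB-3-1) in phenol-red-free DMEM with 10% FBS were exposed to library compounds over a concentration series for 72 h at 37 degrees C. Viability read by CellTiter-Glo luminescence; concentration-effect curves fitted after normalization.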
KB-3-1 tox – kills parental KB-3-1 adenocarcinoma cells | KB-3-1 viability, CellTiter-Glo ATP luminescence, 72 h | Potency, µM (titrated, usually from 46.1 µM), hits mostly cytotoxic | actives 1.4% (n = 400,000) | AID 1347075; note: nearly all actives have a fitted effect of over 60% in size
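KB-3-1 cells, DMEM (no phenol red) + 10% FBS; compound by pin transfer, 72 h, 37 °C. Readout: CellTiter-Glo luminescence after 10 min. Data normalized, curve-fitted.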
HT1080 IDH1KD tx – kills HT-1080 cells with IDH1 knockdown; HT-1080 IDH1 knockdown viability, ATP luminescence, 48 h; Potency, µM (titrated, usually from 46.1 µM), without a hit: at the highest dose activity, negative = toxicity, hits mostly cytotoxic; actives 2% (n = 360,000);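 note: 0% = DMSO wells and -100% = cell-free medium wells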
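Luminescent ATP read-out (CellTiter-Glo, 10 min at room temperature) after 48 h compound exposure at 37 °C gave viability of IDH1-knockdown HT-1080 cells. Activity was normalised to DMSO and cell-free wells, then fitted as concentration-response curves.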
Numbers without * were called inactive; i = inactive; ? = inconclusive; . = no result given; [ ] = remark or other dose. Calls come from the whole dose curve; as a rule, active = well fitted curve in the direction sought with a large enough effect; inconclusive = small, poorly fitted or top-dose-only effect, or another doubt; inactive = no such curve, though single readings can be large; an effect the other way counts as inactive or inconclusive. Unless noted, % is set by controls: 0 for no effect and ±100 for the full control effect; potency is the fitted concentration of half-maximal effect.

SMILES	TDP1 cell noCPT	HT1080-NT tox	TDP1 cell CPT	KB-V1 cytotox	KB-3-1 tox	HT1080 IDH1KD tx
COc1ccc(C2C(C(N)=O)=C(C)Nc3nc(CCCO)nn32)c(OC)c1 (stereo unspecified)	3.3%	.	-16.6%	i	i	.
Cc1cc(C)c(S(=O)(=O)N2CCCCC2CCNC(=O)C(=O)NCCN2CCOCC2)c(C)c1 (stereo unspecified)	?	4.4%	?	3.26µM*	i	6.4%
O=C(Cn1c(=O)n(Cc2ccco2)c(=O)c2ccccc21)Nc1ccc(Cl)cc1Cl	?	.	?	i	i	.
Cn1cc(/C=N/n2cnc3scc(-c4ccc(Cl)cc4)c3c2=O)c2ccccc21	0.82µM*	?	0.581µM*	?	?	0.461µM*
CC(Nc1ncnc2sccc12)c1ccccc1 (stereo unspecified)	0.92µM*	10.3µM*	2.59µM*	i	?	-23.0%
O=C(NCCc1ccccc1)c1ccc(-c2ccc(F)cc2)o1	-5.7%	26.8%	3.2%	i	i	29.2%
COc1ccc(-c2c[n+]3c(n2-c2ccccc2)SCC3)cc1	4.61µM*	-23.4%	8.2µM*	i	4.11µM*	?
COc1ccccc1Cc1nc2ccccc2nc1SCC(=O)N1CCC(C)CC1	9.2µM*	.	16.4µM*	i	i	.
CCc1ccccc1NC(=O)Nc1nnc(N(CC)c2ccccc2)s1	?	.	?	i	i	.
O=C(CSc1nc2c(c(=O)[nH]1)CCC2)Nc1ccccc1F	-11.5%	.	-11.9%	i	i	.
Cc1ccccc1-c1nc(CN2CCC(C(=O)N3CCN(c4ccccn4)CC3)CC2)c(C)o1	?	-10.9%	23.1µM*	i	?	-1.1%
CCN(CC)CCOC(=O)c1ccc(NC(=O)c2cc3c(=O)n(CC)c4ccccc4c3s2)cc1	5.17µM*	.	5.17µM*	i	i	.
COC(=O)c1ccc(CSc2ccc3nnc(-c4ccccn4)n3n2)o1	?	14.3%	-12.6%	i	i	0.9%
COc1ccc(C2OC(CCc3ccccc3)CC3=C2C(=O)OC(C)(C)O3)cc1 (stereo unspecified)	?	-5.4%	?	i	i	-10.5%
CC(=O)N1CCN(S(=O)(=O)c2cccc(C(=O)OCN3C(=O)c4ccccc4C3=O)c2)CC1	-23.5%	?	-21.7%	i	i	25.8%
COc1cc2[nH]c(=O)n(CCC(=O)N3CCN(Cc4ccccc4)CC3)c(=O)c2cc1OC	?	14.0%	-5.7%	i	i	9.8%
Cc1cc(C)cc(NC(=O)C(C)N2Cc3ccccc3C2=O)c1 (stereo unspecified)	-35.2%	.	-27.5%	i	i	.
Cc1ccc(CNC(=O)c2nc(SCc3ccc(C)cc3)ncc2Cl)cc1	?	.	-9.9%	.	.	.
O=[N+]([O-])c1ccc(F)c(CN2CCN(c3ncc(Cc4ccccc4)cn3)CC2)c1	20.6µM*	-27.8%	?	?	?	-23.8%
Cc1ccc(-n2nc(C)c(C3(O)C(=O)N(C(C)C)c4ccccc43)c2N)cc1 (stereo unspecified)	11.6µM*	-0.9%	10.3µM*	i	i	2.1%
O=C(N/N=C/c1ccc(OC(=O)c2ccccc2)c([N+](=O)[O-])c1)c1ccc(O)cc1	-28.1%	-0.9%	?	i	i	-8.7%
CC(=O)Nc1ccc(C(=O)COC(=O)C2CC2)c(F)c1	4.6%	18.9%	14.0%	?	i	8.9%
CCOCCCN1C(=O)CN(C2CCC(C)CC2)C(=O)C1c1ccc(C)cc1 (stereo unspecified)	2.31µM*	-5.7%	?	?	i	-11.6%
Cc1ccc(-c2noc(C3CCCN(S(=O)(=O)c4ccc5ccccc5c4)C3)n2)o1 (stereo unspecified)	-23.5%	1.0%	?	i	i	9.3%[9.24 µM]
COC(=O)C1CCN(C(=O)c2ccc(Cl)c(S(=O)(=O)NCc3cccnc3)c2)CC1	-25.9%	3.3%	-5.3%	i	i	1.9%
SMILES	TDP1 cell noCPT	HT1080-NT tox	TDP1 cell CPT	KB-V1 cytotox	KB-3-1 tox	HT1080 IDH1KD tx
Cn1c(=O)c2c(nc(NCc3cccnc3)n2Cc2ccc(Cl)cc2)n(C)c1=O	5.8µM*	?	?	?	?	?
O=C(/C=C/[C@H]1O[C@@H](n2ccc(=O)[nH]c2=O)[C@H](O)[C@@H]1O)NCc1ccccc1	27.1%	16.2%	-1.2%	i	i	25.5%
COc1ccc(C(=O)NC(=S)NNC(=O)c2ccc(NC(=O)C(C)C)cc2)cc1	14.6µM*	-9.7%	16.4µM*	2.59µM*	?	-14.7%
COc1ccc(Cl)cc1NC(=O)CSC1=NN2CCCC(=O)N=C2S1	11.6µM*	-5.7%	?	i	i	-23.1%
CCCN(C(=O)C1CSC2(C)CCC(=O)N12)c1c(N)n(Cc2ccccc2)c(=O)[nH]c1=O (stereo unspecified)	-21.3%	16.5%	3.4%	i	i	18.2%
COc1ccc(NC(=O)C2Cc3c(-c4cccc(C(N)=O)c4)ccnc3O2)cc1OC (stereo unspecified)	7.31µM*	?	11.6µM*	i	i	?
COc1cc(/C=N/NC(=O)c2cccc([N+](=O)[O-])c2)ccc1OCc1ccccc1	?	13.9%	?	?	i	4.4%
Cc1cccc(S(=O)(=O)NC(Cc2c[nH]c3ccccc23)C(=O)O)c1 (stereo unspecified)	3.1%	11.1%	-14.3%	i	i	10.6%
CCOC(=O)c1cccc(NC(=O)c2ccc3nc(CCc4ccccc4)oc3c2)c1	?	.	?	i	i	.
